Results reported in PubChem BioAssay AID1159580 (chemical genetic matrix, 2015).
Where “and” joins values, the source holds several entries; their conditions need not be identical. Equal values may be shown once. In all, about 5,500 compounds went through this assay and about 2,000 (36%) were called active. Another 18% or so got no clear call; they are omitted. Cut-off read from the data, not from the text of the source: active = normalized growth mostly below about 0.91 (no sharp cut-off); inconclusive = no clear call, values can overlap the other calls; inactive = mostly above about 0.92. The list shows a part of the results.

Assay: chemical genetic growth profiling, strain panel (AID 1159580);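 note: tested at 20 µM; growth read once vehicle control cultures reached saturation at 30 °C; 1 = growth at the plate median or of vehicle wells; lower values mean less growth of the strain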
Conditions: S. cerevisiae deletion strains, growth OD
[1] = locus YHR030C, strain SLT2, stronger effect = lower value
[2] = locus YHR079C, strain IRE1, stronger effect = lower value
[3] = locus YJL095W, strain BCK1, stronger effect = lower value
[4] = locus YJR066W, strain TOR1, stronger effect = lower value
[5] = locus YLR113W, strain HOG1, stronger effect = lower value
[6] = locus YNL183C, strain NPR1, stronger effect = lower value
[7] = locus YOR231W, strain MKK1, stronger effect = lower value
[8] = locus YPL256C, strain CLN2, stronger effect = lower value

Measured: normalized growth

CCC(C)[C@H]1O[C@]2(CC[C@@H]1C)C[C@@H]1C[C@@H](C/C=C(\C)[C@@H](OC3C[C@H](OC)C(O[C@H]4C[C@H](OC)[C@@H](O)[C@H](C)O4)[C@H](C)O3)[C@@H](C)/C=C/C=C3\CO[C@@H]4[C@H](O)C(C)=C[C@@H](C(=O)O1)[C@]34O)O2 (some centres not stated)
inactive: [1] 0.995 | [2] 0.992 | [3] 0.964 | [4] 0.941 | [5] 0.993 | [6] 0.948 | [7] 1 | [8] 0.94

CCC(C)[C@H]1O[C@]2(C=C[C@@H]1C)C[C@@H]1C[C@@H](C/C=C(\C)[C@@H](OC3C[C@H](OC)C(O[C@H]4C[C@H](OC)[C@@H](O)[C@H](C)O4)[C@H](C)O3)[C@@H](C)/C=C/C=C3\CO[C@@H]4[C@H](O)C(C)=C[C@@H](C(=O)O1)[C@]34O)O2 (some centres not stated)
active: locus YAL013W, strain DEP1, stronger effect = lower value 0.804 | locus YBR009C, strain hhf1, stronger effect = lower value 0.809 | locus YBR021W, strain FUR4, stronger effect = lower value 0.838 | locus YBR023C, strain chs3, stronger effect = lower value 0.889 | locus YBR279W, strain paf1, stronger effect = lower value 0.882 | locus YCL011C, strain gbp2, stronger effect = lower value 0.817 | locus YCL016C, strain dcc1, stronger effect = lower value 0.86 | locus YCL029C, strain bik1, stronger effect = lower value 0.889 | locus YCL069W, strain vba3, stronger effect = lower value 0.898 | locus YDL035C, strain GPR1, stronger effect = lower value 0.847 | locus YDL074C, strain BRE1, stronger effect = lower value 0.669 | locus YDL134C, strain PPH21, stronger effect = lower value 0.853 | locus YDL192W, strain arf1, stronger effect = lower value 0.847 | locus YDR137W, strain rgp1, stronger effect = lower value 0.499 | locus YDR162C, strain NBP2, stronger effect = lower value 0.769 | locus YDR195W, strain ref2 1.32 [resistant] | locus YDR318W, strain mcm21, stronger effect = lower value 0.853 | locus YDR388W, stronger effect = lower value 0.857 | locus YDR502C, strain sam2, stronger effect = lower value 0.841 | locus YER016W, strain bim1, stronger effect = lower value 0.911 | locus YGL086W, strain mad1, stronger effect = lower value 0.8 | locus YGL248W, strain PDE1, stronger effect = lower value 0.797 | locus YGL253W, strain hxk2, stronger effect = lower value 0.743 | locus YHR079C, strain IRE1 (second series), stronger effect = lower value 0.87 | locus YHR129C, strain ARP1, stronger effect = lower value 0.814 | locus YHR142W, strain chs7, stronger effect = lower value 0.864 | locus YIL066C, strain RNR3, stronger effect = lower value 0.742 | locus YIR030C, strain dcg1, stronger effect = lower value 0.904 | locus YJL095W, strain BCK1 (second series), stronger effect = lower value 0.891 | locus YJL164C, strain tpk1, stronger effect = lower value 0.795 | locus YJL187C, strain SWE1 (second series), stronger effect = lower value 0.791 | locus YKR001C, strain vps1, stronger effect = lower value 0.253 | locus YLL026W, stronger effect = lower value 0.886 | locus YLR039C, strain RIC1, stronger effect = lower value 0.274 | locus YLR058C, strain SHM2, stronger effect = lower value 0.881 | locus YLR221C, strain rsa3, stronger effect = lower value 0.832 | locus YLR258W, strain gsy2, stronger effect = lower value 0.849 | locus YLR262C, strain YPT6 (second series), stronger effect = lower value 0.418 | locus YLR262C, strain YPT6, stronger effect = lower value 0.214 | locus YLR268W, strain sec22, stronger effect = lower value 0.695 | locus YLR320W, strain mms22, stronger effect = lower value 0.828 | locus YLR330W, strain CHS5, stronger effect = lower value 0.893 | locus YLR342W, strain FKS1 (second series), stronger effect = lower value 0.452 | locus YLR342W, strain FKS1, stronger effect = lower value 0.681 | locus YLR418C, strain cdc73, stronger effect = lower value 0.824 | locus YMR205C, strain PFK2, stronger effect = lower value 0.77 | locus YMR307W, strain GAS1, stronger effect = lower value 0.323 | locus YNL071W, strain lat1, stronger effect = lower value 0.824 | locus YNL153C, strain GIM3, stronger effect = lower value 0.821 | locus YNL233W, strain BNI4, stronger effect = lower value 0.849 | locus YNL307C, strain MCK1, stronger effect = lower value 0.46 | locus YOR069W, strain VPS5, stronger effect = lower value 0.92 | locus YOR070C, strain gyp1, stronger effect = lower value 0.837 | locus YOR184W, strain ser1, stronger effect = lower value 0.698 | locus YOR270C, strain vph1, stronger effect = lower value 0.59 | locus YOR290C, strain snf2, stronger effect = lower value 0.864 | locus YPL051W, strain arl3, stronger effect = lower value 0.676 | locus YPL055C, strain LGE1, stronger effect = lower value 0.627 | locus YPL106C, strain sse1, stronger effect = lower value 1.38 [resistant] | locus YPR163C, strain tif3, stronger effect = lower value 0.897 | locus YPR167C, strain met16, stronger effect = lower value 0.862 | strain wtn01, stronger effect = lower value 0.76
0.865 (active) and 0.98 (inactive): [1]
0.722 (active) and 0.976 (inactive): [3]
inactive: locus YAL021C, strain ccr4, stronger effect = lower value 0.919 | locus YAL026C, strain drs2, stronger effect = lower value 0.954 | locus YAL030W, strain snc1, stronger effect = lower value 0.984 | locus YBL061C, strain skt5, stronger effect = lower value 0.964 | locus YBR171W, strain sec66, stronger effect = lower value 1 | locus YBR229C, strain ROT2, stronger effect = lower value 0.997 | locus YBR231C, strain swc5, stronger effect = lower value 0.947 | locus YCL061C, strain MRC1, stronger effect = lower value 0.976 | locus YCR088W, strain abp1, stronger effect = lower value 0.981 | locus YDL005C, strain med2, stronger effect = lower value 0.971 | locus YDL040C, strain nat1, stronger effect = lower value 0.983 | locus YDL101C, strain DUN1, stronger effect = lower value 0.933 | locus YDL185W, strain tfp1, stronger effect = lower value 1.02 | locus YDR001C, strain nth1, stronger effect = lower value 0.996 | locus YDR069C, strain doa4, stronger effect = lower value 1.02 | locus YDR101C, strain arx1, stronger effect = lower value 0.959 | locus YDR159W, strain sac3, stronger effect = lower value 0.915 | locus YDR297W, strain sur2, stronger effect = lower value 0.989 | locus YDR334W, strain swr1, stronger effect = lower value 0.982 | locus YDR335W, strain msn5, stronger effect = lower value 0.996 | locus YDR392W, strain spt3, stronger effect = lower value 0.855 | locus YEL003W, strain gim4, stronger effect = lower value 0.928 | locus YEL037C, strain rad23, stronger effect = lower value 0.973 | locus YEL061C, strain CIN8 (second series), stronger effect = lower value 0.973 | locus YEL061C, strain CIN8, stronger effect = lower value 0.933 | locus YER015W, strain faa2, stronger effect = lower value 0.957 | locus YER110C, stronger effect = lower value 1.03 | locus YER111C, strain swi4, stronger effect = lower value 0.997 | locus YER155C, strain BEM2 (second series), stronger effect = lower value 1.07 | locus YER155C, strain BEM2, stronger effect = lower value 0.966 | locus YER167W, strain BCK2, stronger effect = lower value 0.913 | locus YFR010W, strain ubp6, stronger effect = lower value 1 | locus YGL078C, strain dbp3, stronger effect = lower value 1.01 | locus YGL167C, strain pmr1, stronger effect = lower value 1.01 | locus YGL173C, strain kem1, stronger effect = lower value 0.967 | locus YGL227W, strain vid30, stronger effect = lower value 1 | locus YGL240W, strain doc1, stronger effect = lower value 1.06 | locus YGR135W, strain pre9, stronger effect = lower value 1.03 | locus YGR252W, strain gcn5, stronger effect = lower value 0.939 | locus YHR013C, strain ard1, stronger effect = lower value 0.847 | locus YHR027C, strain rpn1, stronger effect = lower value 0.977 | [2] 0.966 | locus YHR094C, strain hxt1, stronger effect = lower value 1.01 | locus YHR200W, strain rpn10, stronger effect = lower value 1.01 | locus YIL073C, strain SPO22, stronger effect = lower value 0.817 | locus YIL125W, strain kgd1, stronger effect = lower value 0.994 | locus YJL092W, strain hpr5, stronger effect = lower value 0.967 | locus YJL115W, strain asf1, stronger effect = lower value 1 | locus YJL129C, strain trk1, stronger effect = lower value 0.955 | locus YJL134W, strain LCB3, stronger effect = lower value 1.01 | locus YJL154C, strain vps35, stronger effect = lower value 1 | locus YJL166W, strain qcr8, stronger effect = lower value 0.916 | locus YJL168C, strain set2, stronger effect = lower value 1.02 | locus YJL187C, strain SWE1, stronger effect = lower value 0.951 | locus YJR043C, strain POL32, stronger effect = lower value 0.932 | [4] 0.973 | locus YJR075W, strain HOC1, stronger effect = lower value 0.906 | locus YKL009W, strain mrt4, stronger effect = lower value 1.01 | locus YKL068W, stronger effect = lower value 0.995 | locus YKL085W, strain MDH1 (second series), stronger effect = lower value 0.981 | locus YKL085W, strain MDH1, stronger effect = lower value 0.981 | locus YKL160W, strain elf1, stronger effect = lower value 0.969 | locus YKR026C, strain gcn3, stronger effect = lower value 0.996 | locus YKR091W, strain srl3, stronger effect = lower value 0.989 | locus YLL001W, strain dnm1, stronger effect = lower value 0.983 | locus YLL041C, strain sdh2, stronger effect = lower value 0.98 | locus YLR027C, strain aat2, stronger effect = lower value 0.936 | locus YLR102C, strain apc9, stronger effect = lower value 1.02 | [5] 0.975 | locus YLR357W, strain rsc2, stronger effect = lower value 1.03 | locus YLR370C, strain arc18, stronger effect = lower value 0.985 | locus YLR371W, strain rom2, stronger effect = lower value 1.03 | locus YLR384C, strain iki3, stronger effect = lower value 1.02 | locus YML016C, strain PPZ1, stronger effect = lower value 1 | locus YML032C, strain rad52, stronger effect = lower value 0.915 | locus YML120C, strain ndi1, stronger effect = lower value 0.955 | locus YML124C, strain tub3, stronger effect = lower value 1.01 | locus YMR058W, strain fet3, stronger effect = lower value 1 | locus YMR078C, strain ctf18, stronger effect = lower value 0.98 | locus YMR125W, strain sto1, stronger effect = lower value 1.03 | locus YMR129W, stronger effect = lower value 0.996 | locus YMR223W, strain ubp8, stronger effect = lower value 0.953 | locus YMR231W, strain pep5, stronger effect = lower value 0.984 | locus YNL067W, strain RPL9B, stronger effect = lower value 0.904 | [6] 0.926 | locus YNL209W, strain ssb2, stronger effect = lower value 0.937 | locus YNL248C, strain rpa49, stronger effect = lower value 0.926 | locus YNL250W, strain rad50, stronger effect = lower value 1.02 | locus YNL271C, strain bni1, stronger effect = lower value 1.01 | locus YNL298W, strain CLA4, stronger effect = lower value 1.04 | locus YNL322C, strain KRE1 (second series), stronger effect = lower value 0.935 | locus YNR049C, strain mso1, stronger effect = lower value 0.987 | locus YNR052C, strain pop2, stronger effect = lower value 0.952 | locus YOL012C, strain htz1 0.305 | locus YOL147C, strain pex11, stronger effect = lower value 0.935 | locus YOR001W, strain rrp6, stronger effect = lower value 1 | locus YOR061W, strain CKA2, stronger effect = lower value 0.891 | locus YOR080W, strain dia2, stronger effect = lower value 0.997 | locus YOR083W, strain WHI5, stronger effect = lower value 0.901 | locus YOR106W, strain vam3, stronger effect = lower value 0.984 | locus YOR136W, strain idh2, stronger effect = lower value 0.936 | locus YOR144C, strain elg1, stronger effect = lower value 0.97 | [7] 0.945 | locus YOR265W, strain rbl2, stronger effect = lower value 0.98 | locus YOR316C, strain cot1, stronger effect = lower value 1.01 | locus YPL078C, strain atp4, stronger effect = lower value 0.982 | locus YPL240C, strain hsp82, stronger effect = lower value 0.931 | [8] 0.955 | locus YPR119W, strain clb2, stronger effect = lower value 1.02 | locus YPR141C, strain kar3, stronger effect = lower value 0.997
